Measured values published in PubChem BioAssay (EPA / NIEHS).
Activity calls are given as the source filed them. How the source made its calls: active means hit-call score of the fitted dose curve at least 0.9, where 1 is the maximum; inactive means score below 0.9.

Key:
[1] = ATG_E_Box_CIS: Attagene CIS-FACTORIAL HepG2 Assay for human Enhancer Box (E-box) (AID 2282936); settings: HepG2 E-box cis-reporter transcription, actives raise or lower the signal
Method in brief: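 Transiently transfected HepG2, endogenous TF-driven reporters, 24 h dosing. Readout: RT-PCR plus capillary electrophoresis of fluorescent reporter fragments. Gain or loss of signal fitted bidirectionally against DMSO baseline.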

[2] = ATG_M_61_CIS: Attagene CIS-FACTORIAL HepG2 Assay for M61 Transcription Factor (Internal Marker) (AID 2282937); settings: HepG2 Attagene CIS-FACTORIAL M61 internal marker reporter; actives raise or lower the signal
Method in brief: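 Endogenous transcription factor activity in HepG2 is read through transiently transfected cis-element reporter units. After 24 h dosing, RNA undergoes reverse transcription, PCR and primer extension with 6-FAM before capillary electrophoresis; DMSO-referenced bidirectional fit.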

[3] = ATG_M_19_CIS: Attagene CIS-FACTORIAL HepG2 Assay for M19 Transcription Factor (Internal Marker) (AID 2282939); settings: HepG2 Attagene CIS-FACTORIAL M19 internal marker reporter; actives raise or lower the signal
Method in brief: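 HepG2 cells transiently transfected with cis-regulated multiple reporter transcription units were dosed for 24 h; reporter mRNA was quantified by RT-PCR, 6-FAM primer-extension labelling, HpaI digestion and capillary electrophoresis, with bidirectional fitting against DMSO baseline.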

[4] = ATG_ERE_CIS: Attagene CIS-FACTORIAL HepG2 Assay for Estrogen Response Element (ERE) (AID 2282940); settings: HepG2 ERE cis-reporter, Attagene RNA transcript; actives raise or lower the signal
Method in brief: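 HepG2 cells transiently transfected with cis-promoter-driven multiplexed reporter transcription units report endogenous TF activity. After 24 h compound exposure, reporter mRNA is quantified by RT-PCR with capillary electrophoresis fluorescence; bidirectional fitting versus DMSO baseline.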

[5] = ATG_Ets_CIS: Attagene CIS-FACTORIAL HepG2 Assay for human Erythroblast Transformation Specific (ETS) (AID 2282941); settings: HepG2 ETS cis-reporter transcription, actives raise or lower the signal
Method in brief: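 RT-PCR/capillary electrophoresis fluorescence read-out of reporter mRNA; HepG2 transient multi-reporter transfection; 24 h compound exposure; gain or loss of signal fitted bidirectionally relative to DMSO.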

[6] = target: Hepatocyte nuclear factor 3-beta (Homo sapiens) (UniProt Q9Y261); assay: ATG_FoxA2_CIS: Attagene CIS-FACTORIAL HepG2 Assay for human Forkhead box A2 (FOXA2) (AID 2282942); settings: HepG2 cis-reporter transcription factor activity, 24 h; actives raise or lower the signal
Method in brief: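 Reporter transcript induction is measured by fluorescence after capillary electrophoresis of RT-PCR products from HepG2 cells exposed 24 h. Cis-regulated reporter units report endogenous factor activity; curves fitted both directions against DMSO.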

[7] = ATG_FoxO_CIS: Attagene CIS-FACTORIAL HepG2 Assay for human Forkhead box O (FoxO) (AID 2282943); settings: HepG2 Attagene cis-reporter, FoxO element, mRNA; actives raise or lower the signal
Method in brief: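 HepG2 cells transiently transfected with cis-element-driven reporter units report endogenous FoxO activity. After 24 h chemical exposure, reporter mRNA quantified by RT-PCR, fluorescent labeling, HpaI digestion and capillary electrophoresis; bidirectional fit versus DMSO.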

[8] = ATG_GATA_CIS: Attagene CIS-FACTORIAL HepG2 Assay for human GATA Binding Protein (AID 2282944); settings: HepG2 GATA cis-element reporter, Attagene multiplex mRNA; actives raise or lower the signal
Method in brief: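 HepG2 cells transiently transfected with multiplexed cis-element reporter units reflecting endogenous transcription factor activity; reporter mRNA measured after 24 h dosing by RT-PCR, 6-FAM labeling, HpaI digestion and capillary electrophoresis. Bidirectional fitting versus DMSO baseline.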

[9] = ATG_EGR_CIS: Attagene CIS-FACTORIAL HepG2 Assay for human Early Growth Response 1 (EGR1) (AID 2282938); settings: HepG2 Attagene CIS-FACTORIAL EGR reporter mRNA; actives raise or lower the signal
Method in brief: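 Activity is taken as induction or loss of reporter mRNA versus DMSO, fitted bidirectionally. Transcripts from cis-regulated reporter units in transiently transfected HepG2 were measured after 24 h by RT-PCR with capillary electrophoresis.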

[10] = ATG_GLI_CIS: Attagene CIS-FACTORIAL HepG2 Assay for human Zinc Finger Protein GLI1 (AID 2282945); settings: HepG2, Attagene cis-factorial reporter mRNA, GLI element; actives raise or lower the signal
Method in brief: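 Transiently transfected HepG2 cells report endogenous transcription factor activity via cis-element-driven reporter units. After 24 h compound exposure, reporter mRNA was measured by RT-PCR with capillary electrophoresis; bidirectional fitting against DMSO baseline.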

Measured: AC50

Sequence of Hepatocyte nuclear factor 3-beta (Homo sapiens) (Q9Y261 whole entry, looked up): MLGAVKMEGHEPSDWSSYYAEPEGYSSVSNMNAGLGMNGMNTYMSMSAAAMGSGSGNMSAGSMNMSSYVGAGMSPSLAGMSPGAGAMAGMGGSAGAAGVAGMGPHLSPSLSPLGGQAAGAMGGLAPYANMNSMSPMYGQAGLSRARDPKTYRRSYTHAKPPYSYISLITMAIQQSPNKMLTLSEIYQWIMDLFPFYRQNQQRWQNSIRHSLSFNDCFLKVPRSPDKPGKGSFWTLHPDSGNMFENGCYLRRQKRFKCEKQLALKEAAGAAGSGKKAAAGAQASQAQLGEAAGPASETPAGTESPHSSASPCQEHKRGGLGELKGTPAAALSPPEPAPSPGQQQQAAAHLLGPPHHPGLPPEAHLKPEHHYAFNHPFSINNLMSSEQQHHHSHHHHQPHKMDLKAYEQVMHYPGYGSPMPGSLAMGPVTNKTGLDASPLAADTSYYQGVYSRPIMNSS

O=c1n(CCO)c(=O)n(CCO)c(=O)n1CCO
not listed: [9] | [10]
inactive: all other assays above

COCCOCCOCCOCCOC
not listed: [4] | [8]
inactive: all other assays above

CC(C)=CC1CC(C)CCO1 (configuration not stated)
not listed: [4] | [8] | [9]
inactive: all other assays above

COc1c2ccoc2cc2oc(=O)ccc12
not listed: [9]
inactive: all other assays above

Cc1cc(C)c(C)c(O)c1
not listed: [9]
inactive: all other assays above

COc1cc(C)ccc1C(C)C
not listed: [9]
inactive: all other assays above

CCCCCCCCCCCCCCCC[N+](C)(C)CC
active: [1] 13.5 µM
not listed: [9]
inactive: all other assays above

C[C@]12C=CC(=O)C=C1CC[C@@H]1[C@@H]2[C@@H](O)C[C@@]2(C)[C@H]1CC[C@]2(O)C(=O)CO
not listed: [9]
inactive: all other assays above

CC(C)c1ccc2c(c1)CC[C@H]1[C@](C)(CN)CCC[C@]21C
active: [9] 5.35 µM | [8] 5.79 µM
not listed: [4] | [6]
inactive: all other assays above

COc1ccc([C@@H]2CC(=O)c3c(O)cc(O[C@@H]4O[C@H](CO[C@@H]5O[C@@H](C)[C@H](O)[C@@H](O)[C@H]5O)[C@@H](O)[C@H](O)[C@H]4O)cc3O2)cc1OC
not listed: [9]
inactive: all other assays above

Cc1ccc(C(C)c2ccc(C)c(C)c2)cc1C
active: [10] 146 µM
not listed: [4] | [6]
inactive: all other assays above

Cc1ccc2oc(=O)ccc2c1
not listed: [9]
inactive: all other assays above

CC(C)(C)c1ccc(-c2ccc(C(C)(C)C)cc2)cc1
not listed: [9]
inactive: all other assays above

O=C1Nc2ccccc2C1(c1ccc(O)cc1)c1ccc(O)cc1
active: [1] 71.9 µM | [5] 48.8 µM | [7] 100 µM | [10] 70.8 µM
inactive: [2] | [3] | [4] | [6]

CC(C)(c1cc(Br)c(OCCO)c(Br)c1)c1cc(Br)c(OCCO)c(Br)c1
active: [3] 44.5 µM | [5] 43.7 µM | [6] 44.2 µM
not listed: [9]
inactive: all other assays above

O=[N+]([O-])c1ccc(CO)cc1
not listed: [1] | [9]
inactive: all other assays above

COC(=O)c1cc(Cl)ccc1[N+](=O)[O-]
not listed: [1] | [6]
inactive: all other assays above

CCO[Si](CCCN=C=O)(OCC)OCC
not listed: [1]
inactive: all other assays above

Cn1c(=O)[nH]c2ncn(C)c2c1=O
not listed: [1] | [4] | [10]
inactive: all other assays above

CCCCCCCCCCC=CC#N
not listed: [1] | [8]
inactive: all other assays above

CC1(C)[C@H]2CC[C@]1(C)C(=O)C2
not listed: [1] | [6]
inactive: all other assays above

CCN(CC#N)c1cccc(C)c1
not listed: [1] | [4]
inactive: all other assays above

CN(C)c1ccc(C(=N)c2ccc(N(C)C)cc2)cc1
active: [9] 1.36 µM | [6] 0.721 µM
not listed: [1]
inactive: all other assays above

CCCNC(=O)NS(=O)(=O)c1ccc(Cl)cc1
not listed: [1] | [9]
inactive: all other assays above

C=CCOc1c(Br)cc(Br)cc1Br
not listed: [1] | [4] | [6]
inactive: all other assays above

COc1ccc(-c2coc3cc(O)ccc3c2=O)cc1
active: [4] 2.23 µM
not listed: [1]
inactive: all other assays above
